# Only some compounds are listed: those with a hit (about 3.7% of all), similar ones and a draw of the others.
# TCR activator: activators of T cell receptors; primary human leukocytes, anti-CD3, IL-2 HTRF, 48 h; AID 504894; 330,000 tested, under 10 active; Potency, µM (top dose mostly 9.22 µM), without a hit: top-dose activation of IL-2 secretion, actives largely listed as activators; note: % of control where 0% means no effect
#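 1) Mix primary human leukocytes, a-CD3 beads and compound. 2) Incubate 48 hr. 3) Add HTRF IL-2 reagents (a-IL-2-K, a-IL-2-d2).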
# FEN1 inh: inhibitors of human flap endonuclease 1. P39748. Recombinant FEN1 flap cleavage, fluorescence, 15 min. Potency, µM (doses to about 114 µM), for inactives: top-dose activity change, negative = inhibition, hits mostly inhibitors. actives 0.35% (n = 390,000). AID 588795; note: potency is the fitted concentration of half-maximal effect; % is set by controls: 0 for no effect and ±100 for the full control effect; nearly all actives have a fitted effect of over 65% in size
#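 In this screen, 50 nM flap DNA substrate was added to 10 nM FEN1 pretreated with compound for 15 min at room temperature; cleavage was followed with reads at 0 and 15 min, and Hill fitting gave concentration–response parameters.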
# VDR inhibitor: vitamin D3 receptor (human) inhibition. P11473. Potency, µM, inactives show max response, negative = inhibition, actives largely listed as inhibitors. actives 0.93% (n = 400,000). VDR-SRC2-3 peptide fluorescence polarization, 2 h; note: potency is the fitted concentration of half-maximal effect; % is set by controls: 0 for no effect and ±100 for the full control effect
#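 Inhibition of the VDR/SRC2-3 peptide interaction is quantified by fluorescence polarization. Compounds (23 nl, pintool) incubate with the reagents for 2 hours at ambient room temperature.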
# PLK1 PBD block: PLK1 (human) polo-box domain binding inhibition; P53350; Potency, µM, inactives show max response, negative = inhibition, most hits filed as inhibitors; actives 2.8% (n = 360,000); Plk1 PBD binding of FITC phosphopeptide, fluorescence polarization; note: potency is the fitted concentration of half-maximal effect; series mostly up to about 57 µM; % is set by controls: 0 for no effect and ±100 for the full control effect; nearly all actives have a fitted effect of over 65% in size
# Target sequence (P53350 whole entry, looked up, the tested form may be a part): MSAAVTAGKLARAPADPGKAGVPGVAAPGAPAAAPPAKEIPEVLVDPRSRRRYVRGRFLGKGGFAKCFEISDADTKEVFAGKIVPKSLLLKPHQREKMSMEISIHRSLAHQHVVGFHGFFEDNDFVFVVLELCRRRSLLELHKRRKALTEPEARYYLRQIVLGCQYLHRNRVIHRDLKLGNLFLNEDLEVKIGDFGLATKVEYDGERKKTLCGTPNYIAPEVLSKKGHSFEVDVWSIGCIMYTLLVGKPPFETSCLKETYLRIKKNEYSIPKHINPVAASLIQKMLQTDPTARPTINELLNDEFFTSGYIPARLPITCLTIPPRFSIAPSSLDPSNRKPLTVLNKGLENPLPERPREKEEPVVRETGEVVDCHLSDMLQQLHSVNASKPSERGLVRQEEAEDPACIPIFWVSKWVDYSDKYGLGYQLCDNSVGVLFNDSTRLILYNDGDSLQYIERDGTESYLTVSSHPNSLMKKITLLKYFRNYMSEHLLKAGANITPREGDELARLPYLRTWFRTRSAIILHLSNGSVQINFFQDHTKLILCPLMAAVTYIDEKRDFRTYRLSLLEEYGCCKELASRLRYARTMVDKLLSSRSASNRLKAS
# WRN helicase inh: inhibitors of human WRN helicase; WRN helicase unwinding, fluorescent forked duplex, kinetic; Potency, µM (titrated, usually from 114 µM), without a hit: at the top dose activity change, negative = inhibition, actives largely listed as inhibitors; actives 0.46% (n = 360,000); AID 651768; note: potency is the fitted concentration of half-maximal effect; % is set by controls: 0 for no effect and ±100 for the full control effect; nearly all actives have a fitted effect of over 55% in size
#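 Kinetic fluorescence helicase assay: unwinding of a quenched forked DNA duplex (100 nM final) with 2 mM ATP final raises red fluorescence (525/598 nm). Compounds sat 15 min at room temperature with 20 nM WRN beforehand.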
# PI5P4K alpha inh: inhibitors of human PI5P4K alpha. P48426. PI5P4Kalpha enzyme, ADP-Glo luminescence, 60 min; active compounds read low. max response, %. actives 1.2% (n = 330,000). AID 652105; active = max response of -50% or lower; inconclusive = between -30% and -50%; inactive = -30% or higher; note: value at the top dose of about 77 µM; % is set by controls: 0 for no effect and ±100 for the full control effect
#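 Single end-point luminescence (ADP-Glo) quantified ADP from PI5P4Kalpha turnover; ATP 5 microM final, 1 h at RT, 0.1% CHAPS and 0.28 mM EGTA in HEPES pH 7.4.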
# Numbers without * were called inactive; ? = inconclusive; · = not tested or not shown; [ ] = remark or other dose. Unless noted, calls come from the whole dose curve; as a rule, active = well fitted curve in the direction sought with a large enough effect; inconclusive = small, poorly fitted or top-dose-only effect, or another doubt; inactive = no such curve, though single readings can be large; an effect the other way counts as inactive or inconclusive.
SMILES,TCR activator,FEN1 inh,VDR inhibitor,PLK1 PBD block,WRN helicase inh,PI5P4K alpha inh
CCc1cc2cc(C)ccc2nc1SCC(=O)N1CC(=O)Nc2ccccc21,0%,10%,5%,6%,-7%,-9
CC1(C)Cc2c(sc(NC(=O)C(=O)NCCCN3CCOCC3)c2C#N)CO1,0%,19%,-5%,12µM*,1%,4
COc1cccc(O)c1O,·,·,50µM*,·,·,·
O=C(/C=C/c1ccncc1)c1ccc(NC(=O)c2ccccc2F)cc1,-3%[46.1 µM],?,32µM*,-7%,?,-21
O=C(/C=C/c1ccc(Cl)c(Cl)c1)NC1=NCCS1,-2%,4%,-22%,21µM*,4%,-1
O=C(Nc1ccc(S(=O)(=O)Nc2ncccn2)cc1)c1ccc(F)c(S(=O)(=O)N2CCOCC2)c1,0%,-4%,-29%,30µM*,-3%,-15
C=CCn1nc([N+](=O)[O-])nc1Sc1cccc2cccnc12,-4%[46.1 µM],-5%,?,7.5µM*,-23%[57.1 µM],-3
O=C1NC2(O)C(=O)c3ccccc3C2(O)N1 (configuration not stated),0%,5%,5%,-2%,11%,-4
O=c1[nH]c(=S)c2ncn(-c3ccccc3)c2[nH]1,4%,1%,?,27µM*,0%,?
Cc1ccc(S(=O)(=O)N2CCC(C(=O)N(C)C3CCS(=O)(=O)C3)CC2)cc1 (configuration not stated),1%,-1%,-13%,6µM*,7%,?
COc1ccc(S(=O)(=O)NCCc2cn3nc(C)c(C)nc3n2)cc1,0%,0%,-5%,-5%,-2%,0
CCCNC(=O)Cn1sc2nc(C)cc(C)c2c1=O,-1%,50µM*,5µM*,1.7µM*,-15%[11.6 µM],-83*
N#Cc1c(-c2ccccc2)cc(-c2ccccc2)[nH]c1=O,-6%,20%,-6%,-6%,-8%,1
CCc1nnc2c3ccccc3nc(Nc3ccc(C(C)=O)cc3)n12,·,0%,15%,·,·,·
COc1cc(C2NC(=O)C(C#N)=C(Nc3cccc(C)c3)S2)ccc1O (configuration not stated),4%,0%,32µM*,?,7%,-23
N#CC1=C2SCN(C3CCCCC3)CN2C(=O)CC1c1c(F)cccc1Cl (configuration not stated),·,?,20µM*,·,·,·
COc1ccc2c(c1)c(=O)c(C(=O)c1ccc(C)c(C)c1)cn2CC(=O)Nc1ccc2c(c1)OCCO2,·,2%,-18%,·,·,·
O=C(CSc1nnc(CNc2ccc(F)cc2)o1)N1CCCc2ccccc21,·,-18%,?,27µM*,3%,?
CC/C=C\C/C=C\C/C=C\CCCCCCCCCCCC(=O)O,·,·,50µM*,·,·,·
Cc1ccccc1C(=O)OC1OC(=O)C(Cl)=C1Nc1ccc(C(=O)O)cc1 (configuration not stated),-2%,-3%,?,3.8µM*,?,-29
O=C(COC(=O)c1ccc([N+](=O)[O-])o1)NC1CCCC1,-4%[46.1 µM],?,6%,-19%,-9%,2
O=C(COc1ccc2c(c1)CCC2)NCc1ccc(Cl)cc1,0%[46.1 µM],13%,-27%,30µM*,4%,4
CCS(=O)(=O)c1ncc(Cl)c(C(=O)Nc2ccccc2)n1,·,1%,?,·,·,·
O=C1CCCc2[nH]c(=O)c(C(=O)NCc3ccccc3)cc21,·,-14%,·,·,·,·
COc1ccc(NC(=O)Cn2c(SCc3c(F)cccc3Cl)nc3ccncc32)cc1OC,·,3%,26%,·,·,·
SMILES,TCR activator,FEN1 inh,VDR inhibitor,PLK1 PBD block,WRN helicase inh,PI5P4K alpha inh
Cc1c(Br)cnc2ccccc12,·,-3%,·,·,·,·
O=C(NNC(=O)c1cccc(Br)c1)Nc1ccc(Cl)cc1,-2%,0%,?,21µM*,-19%,-26
Cc1ccc2c(c1)c1c(c(=O)n(-c3ccccc3C)c(=O)n1CC(=O)NCCC1=CCCCC1)n2C,·,-2%,3%,·,·,·
CC1(C)Cc2c(sc(NC(=O)C(=O)N3CCCC3)c2C(N)=O)CO1,1%,3%,-13%,24µM*,7%,-8
CCOCCCNC(=O)c1ccc2c(c1)ncn2-c1ccc(C)cc1C,5%,-9%,?,19µM*,1%,-12
COc1ccccc1NC(=S)Nc1cccc2cnccc12,4%[46.1 µM],-3%,?,30µM*,-8%,-18
O=C(O)c1ccc(NC(=O)c2ccccc2NC(=O)c2cccc(Br)c2)cc1,5%,2%,?,21µM*,-9%,-11
COc1ccccc1C1N=C(Nc2nc3ccccc3o2)NC2=C1C(=O)CC(C)(C)C2 (configuration not stated),·,-13%,-3%,·,·,·
CC(/C=C/c1ccc(C)o1)=C\C(=O)O,-5%,-7%,?,-27%,3%,-5
COc1ccc(-c2cc(C(F)(F)F)n3nc(C(=O)Nc4sc5c(c4C#N)CCC(C)C5)cc3n2)cc1OC (configuration not stated),·,4%,3%,·,·,·
COc1ccc(-c2cc(=O)oc3c(C)c(OCC(=O)N[C@@H](Cc4ccc(O)cc4)C(=O)O)ccc23)cc1,-2%,7%,-24%,-8%,-6%,-4
COc1cc(N)ccc1Nc1c2ccccc2nc2ccccc12,·,·,·,-8%,?,-55*
Cc1cc(C)cc(Oc2nc3c(c(=O)n(C)c(=O)n3C)n2Cc2ccc(F)cc2)c1,·,5%,?,·,·,·
COc1ccccc1CNC(=O)CSC1=NCCS1,1%,5%,?,?,-5%,2
COCCNC(=O)CN(Cc1ccc2c(c1)OCO2)C(=O)CCC(=O)Nc1nccs1,2%,-1%,?,3.4µM*,21%,?
COc1cccc(C2C(C(=O)Nc3ccc(C)cc3C)=C(C)Nc3c(C(=O)Nc4cccc(C)c4)cnn32)c1OC (configuration not stated),·,4%,9%,·,·,·
COC(=O)c1c(NC(=O)c2cc3nc(-c4ccc(Br)cc4)cc(C(F)(F)F)n3n2)sc2c1CCCC2,·,-12%,-2%,·,·,·
C#CCOCCOCCOCCNc1nc(N2CCN(C(=O)CCCCCCCCCCNC(=O)[C@H](CCCCN)n3cc(C[C@@H](C)CC)nn3)CC2)nc(N2CCN(C(=O)CCCCCCCCCCNC(=O)[C@@H]([C@H](C)O)n3cc(C)nn3)CC2)n1,7%,32µM*,55%,21%,50µM*,?
Cc1ccc(N(C)S(=O)(=O)c2nnc(NC(=O)CC(C)C)s2)cc1,·,-4%,4%,·,·,·
